High-throughput results as filed in PubChem.
In the library only some 0.95% were active in any assay of this set; here they are far more common.
A488 fluor – A488 region autofluorescence | compound autofluorescence, A488 spectral region, dye equivalency; Compound Type: qHTS ECL - MLSMR | max dye equivalency, M | hit rate 0.1% among 59,000
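Intrinsic compound fluorescence is measured in 100 mM Tris buffer at pH 8.0 following 15 min incubation at room temperature. Intensities at 480 nm excitation/540 nm emission are calibrated to an on-plate A488 concentration series, giving dye-equivalent concentrations.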
A647 fluor – compound fluoresces in the A647 spectral region | Compound fluorescence, A647 channel (570/671 nm), Tris buffer | max dye-equivalent concentration, M | 59,000 tested, under 10 active | AID 592
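Each compound's intrinsic fluorescence at 570 nm excitation and 671 nm emission is measured across its concentration series in 100 mM Tris, pH 8.0, after 15 min at room temperature, and reported relative to an A647 curve.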
TexasRed autofl – Texas Red region autofluorescence; Compound fluorescence, Texas Red channel, 547/618 nm; active compounds read high; max dye-equivalent concentration, M; hit rate 0.06% among 59,000; in the data active = max dye-equivalent concentration above about 10 nM; inconclusive = between about 1.1 nM and that limit
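Texas Red-region profiling: compounds in 100 mM Tris pH 8.0 were read at 547/618 nm after 15 min at room temperature. Intensities were normalized against a six-point Texas Red standard series to give dye-equivalent concentration.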
Fluorescein autfl – compound fluoresces in the fluorescein spectral region; Compound autofluorescence, 480/540 nm, fluorescein-equivalent; active compounds read high; max fluorescein-equivalent concentration, M; hit rate 0.91% among 59,000; in the data active = max fluorescein-equivalent concentration above about 10 nM; inconclusive = between about 1.1 nM and that limit
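First, buffer (100 mM Tris, pH 8.0) dispensed; second, compounds and fluorescein standards pinned in; third, 15 min room-temperature incubation; finally, imaging at ex 480 nm/em 540 nm. Fluorescence normalized against the six-point fluorescein curve.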
Rhodamine autofl – compound autofluorescence in rhodamine spectral region. Rhodamine-region fluorescence, 547/598 nm, Tris buffer; active compounds read high. max dye-equivalent concentration, M. hit rate 0.05% among 59,000; in the data active = max dye-equivalent concentration above about 11 nM; inconclusive = between about 1.1 nM and that limit
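A six-point rhodamine series on each plate calibrates the signal. Compounds sit in 100 mM Tris (pH 8.0) for 15 min at ambient temperature before imaging through 547 nm/598 nm filters.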
Resorufin fluor – compound fluoresces in the resorufin spectral region | hit rate 0.04% among 59,000 | Compound fluorescence, resorufin region 547/598 nm, buffer; active compounds read high | AID 588 | max dye-equivalent concentration, M
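Compounds in 100 mM Tris, pH 8.0, incubated 15 min at room temperature, then fluorescence read at 547 nm excitation/598 nm emission. Signal converted to dye-equivalent concentration via an on-plate six-point resorufin standard curve, per compound concentration.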
Large screens that a line does not name were inactive; ! = a repeat was not active. Unless noted, the rule behind the calls is not given here.

CCOC(=O)c1sc(NC(=O)CSc2n[nH]c(-c3ccccc3)n2)c(C#N)c1C	Fluorescein autfl inconclusive
CCOC(=O)c1c2c(n3ccccc13)C(=O)c1ccccc1C2=O	Fluorescein autfl inconclusive
O=C1c2ccccc2C(=O)N1CCC(=O)N1CCCc2ccccc21	none
CC(=O)Nc1ccc(S(=O)(=O)Nc2nc3ccccc3nc2Sc2nncn2C)cc1	Fluorescein autfl 1.4e-08M
C=Cc1c(C)c2cc3[nH]c(cc4nc(cc5nc(cc1[nH]2)C(C)=C5CCC(=O)O)C(CCC(=O)O)=C4C)c(C)c3C=C	TexasRed autofl 1e-08M, Fluorescein autfl inconclusive
Cc1cc(-c2ccco2)n2c(nc3ccccc32)c1C#N	A488 fluor inconclusive, Fluorescein autfl 6e-08M
O=C(Cn1ccccc1=O)c1cccs1	none
CCCCCCCCCCCCCCCCCCOC[C@@H](COP(=O)([O-])OCC[N+](C)(C)C)OC	TexasRed autofl inconclusive, Fluorescein autfl inconclusive
CCS(=O)(=O)CCSc1nc(C)cc(C)c1C#N	none
Nc1ncnc2c1ncn2[C@@H]1O[C@@H](COP(=O)(O)OP(=O)(O)OP(=O)(O)OP(=O)(O)OC[C@@H]2O[C@@H](n3cnc4c(N)ncnc43)[C@@H](O)[C@H]2O)[C@H](O)[C@@H]1O	none
O=C(c1ccc(N2C(=O)C3CC=C(Cl)CC3C2=O)cc1)N1CCCCC1 (stereo unspecified)	none
CCOc1ccccc1C1C(C#N)=C(N)SC(N)=C1C#N	Fluorescein autfl 1.26e-08M
CCCCCCOC(=O)C(C#N)c1nc2ccccc2nc1N1CCOCC1 (stereo unspecified)	Fluorescein autfl inconclusive
COc1[nH]c(/N=C/c2ccccc2)c(C#N)c1C#N	A488 fluor inconclusive, TexasRed autofl inconclusive, Fluorescein autfl 3.6e-08M, Rhodamine autofl inconclusive, Resorufin fluor inconclusive
CO[C@@]12C[C@@H](COC(=O)c3cncc(Br)c3)CN(C)[C@H]1Cc1cn(C)c3cccc2c13	Fluorescein autfl 2.5e-08M!
CC(C)(C)c1cc(/C=C(\C#N)C(N)=S)cc(C(C)(C)C)c1O	Fluorescein autfl 2.8e-08M
Cc1nc(NCCCn2ccnc2)c2ccccc2n1	Fluorescein autfl inconclusive
CC[C@@H]1[C@H]2CCCCN3[C@@H]2[C@@H](C[C@H]3[C@@H]2C[C@H](C)C(=O)O2)[C@@H]2[C@H]1OC(=O)[C@H]2C	none
Oc1cc(O)cc(/C=C\c2ccc(O)c(O)c2)c1	Fluorescein autfl inconclusive
CC(C)N1CC=C2C(C#N)=C(N)C(C#N)(C#N)C(c3ccccc3)C2C1 (stereo unspecified)	A488 fluor inconclusive, Fluorescein autfl 1.6e-07M
COc1cc(C2C3CN(C)CC=C3C(C#N)=C(N)C2(C#N)C#N)ccc1OC(C)C (stereo unspecified)	A488 fluor inconclusive, Fluorescein autfl 3.6e-08M
O=C1CC(/C=C/c2ccco2)=Nc2ccccc2N1	A488 fluor inconclusive, TexasRed autofl inconclusive, Fluorescein autfl 3.6e-08M
Cc1cc(C)c(/C=C2/C(=O)Nc3ccccc32)[nH]1	Fluorescein autfl 2.3e-08M, Rhodamine autofl inconclusive
Nc1n[nH]c2ccccc12	TexasRed autofl 2.9e-08M, Fluorescein autfl inconclusive, Rhodamine autofl 1.5e-08M, Resorufin fluor 1.1e-08M
Cc1csc(NC(=O)c2sc3nc(-c4cccs4)ccc3c2N)n1	Fluorescein autfl 1.4e-08M
CCN1CCN(c2nc3ccccc3nc2C(C#N)C(=O)OCc2ccccc2)CC1 (stereo unspecified)	Fluorescein autfl inconclusive
COc1ccccc1NC(=O)c1cc2ccc(O)cc2o/c1=N\O	Fluorescein autfl 1.5e-08M
CCCCn1c(CN2CCN(C)CC2)nc2ccccc21	none
N#CC(C(=O)NCCc1ccccc1)c1nc2ccccc2nc1N1CCCCC1 (stereo unspecified)	A488 fluor inconclusive, Fluorescein autfl 1.2e-07M
CCOC(=O)C1=C(C(C)=O)C(c2cccnc2)C(C#N)=C(N)O1 (stereo unspecified)	TexasRed autofl inconclusive
CCOc1ccc(C2C=C(c3ccc(C)cc3)Nc3ncnn32)cc1 (stereo unspecified)	TexasRed autofl inconclusive, Fluorescein autfl 1.5e-08M
COc1c2ccoc2cc2oc(=O)ccc12	none
Cc1nn(-c2ccccc2)c(Cl)c1C1C(C#N)=C(N)OC2=C1C(=O)CCC2 (stereo unspecified)	Fluorescein autfl inconclusive
C=C1C(=O)O[C@H]2C[C@@]3(C)CCCC(=C)[C@@H]3C[C@H]12	TexasRed autofl inconclusive
Cc1cc(=O)[nH]c(SCCOc2ccc3c(c2)CCC3)n1	none
CCN(CC)CC[n+]1ccc2c(C)c3[nH]c4ccccc4c3c(C)c2c1	Fluorescein autfl 1.7e-08M
Cn1ccnc1Sc1nc2ccccc2nc1NS(=O)(=O)c1ccccc1	Fluorescein autfl 1.1e-08M
CNC(=O)[C@@H]1O[C@@H](n2cnc3c(NCc4ccc(N)cc4)ncnc32)[C@@H](O)[C@H]1O	Fluorescein autfl inconclusive
COc1ccc(-n2c(=O)c(CCc3ccccc3)nc3cnc(N4CCN(C)CC4)nc32)cc1	Fluorescein autfl 1.2e-08M
COC(=O)c1ccc(C2/C(=C(/O)c3ccc(OC)cc3)C(=O)C(=O)N2c2cc(C)on2)cc1 (stereo unspecified)	Fluorescein autfl 1e-08M
Clc1ccc(CN2CCCN(Cc3ccc(Cl)cc3)C2c2cc3ccccc3c3ccccc23)cc1	Fluorescein autfl 1.2e-08M
CC(=O)OC[C@@H]1O[C@@H](Oc2cc(OC(C)=O)c3c(=O)cc(-c4ccc(OC(C)=O)c(OC(C)=O)c4)oc3c2)[C@H](OC(C)=O)[C@H](OC(C)=O)[C@@H]1OC(C)=O	none
CO[C@@H]1/C=C\O[C@]2(C)Oc3c(C)c(O)c4c(O)c(c(CN5CCN(C)CC5)c(O)c4c3C2=O)NC(=O)/C(C)=C\C=C[C@@H](C)[C@@H](O)[C@H](C)[C@@H](O)[C@H](C)[C@H](OC(C)=O)[C@@H]1C	Fluorescein autfl inconclusive
COc1ccc2nc(N3CCC(O)CC3)c(C#N)cc2c1	Fluorescein autfl 2.3e-08M
CN(C)/C=c1\sc2c(C#N)cc(C(=O)c3ccc(Br)cc3)n2c1=O	A488 fluor 4.3e-08M, Fluorescein autfl 8.1e-07M
C=C1CC[C@@H](O)C/C1=C/C=C1\CCC[C@]2(C)[C@@H]1CC[C@H]2[C@@H](C)CCCC(C)C	none
CCCCCCNC(=O)C(C#N)c1nc2ccccc2nc1N1CCCC1 (stereo unspecified)	A488 fluor 4.1e-08M, Fluorescein autfl 8e-07M
CCOC(=O)N1CCC(Nc2nc3ccccc3n3nnnc23)CC1	Fluorescein autfl 1.1e-08M
CCc1c(C)c(C#N)c2nc3ccccc3n2c1-n1nc(C)cc1C	Fluorescein autfl inconclusive
CCOC(=O)CNC(=O)c1ccc2c(c1)OCCO2	none
CCN1C(=S)SC(=O)C1=C1C=C(C)N(CCOC)C(C)=C1	Fluorescein autfl 1.1e-08M
